Assay results reported in PubChem BioAssay AID588850 (Sanford-Burnham Center for Chemical Genomics, 2011).
Hit rate of the full screen: of about 360,000 compounds, about 3,100 (0.86%) were called active.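 Rule for the calls: active = at least 50% inhibition at 5 µM, scaled per plate between neutral and stimulator controls; inactive = the rest.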 Many of the other results were omitted from the sample, so actives are more common in it than they were.

Experiment: NF-kB reporter blockers in CF airway cells – cell-based, GFP fluorescence, uHTS, primary screen (AID 588850);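 note: PAF is a Pseudomonas aeruginosa culture filtrate used as stimulus; plate controls were PAF-stimulated DMSO wells for no effect and unstimulated DMSO wells for full effect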
Conditions: KKLEB NF-kB-GFP reporter, PAF-induced, GFP fluorescence overnight; at 5 µM; stronger effect = higher value

Row | SMILES | inhibition
1 | CCOc1ccc(CCN2C(=S)N([C@@H](CC(C)C)CN3CCC[C@@H]3CN3C(=S)NC[C@@H]3Cc3ccc(O)cc3)C[C@@H]2CC(C)C)cc1 | 13.3% (inactive)
2 | COc1cccc(NC(=S)N(Cc2ccc(C)cc2)Cc2ccccn2)c1 | -2.3% (inactive)
3 | COc1ccc(CCNC(=O)Nc2ccc3c(c2)c(=O)n(C)n3C)cc1OC | 14.5% (inactive)
4 | C#Cc1cc(N2CCN(C(=O)c3ccoc3)CC2)n2nc(-c3cccc(Cl)c3)cc2n1 | 64.7% (active)
5 | O=C(CC(O)(C(F)(F)F)C(F)(F)F)Nc1ccc(Cl)c(Cl)c1 | 62.4% (active)
6 | CC(=O)c1cccc(-c2cnc3c(NC=O)cc(-c4ccc(N(C)C)cc4)cn23)c1 | 29.8% (inactive)
7 | CN(CC(=O)Nc1ccc(OC(F)(F)F)cc1)C(=O)C1CCC1 | 6.5% (inactive)
8 | CC(C(=O)N1CCc2ccccc21)N(C)CC(=O)Nc1ccc(F)cc1 (configuration not stated) | -12% (inactive)
9 | O=C(CSc1ccccc1)Nc1ccc(C(=O)Nc2cccc(O)c2)cc1 | -12.7% (inactive)
10 | CCCCC(CC)CNCc1cccn1CCN1CCOCC1 (configuration not stated) | -18.7% (inactive)
11 | CCc1ccc(N(CC(=O)NCc2cccnc2)S(=O)(=O)c2ccccc2)cc1 | -37.4% (inactive)
12 | CC(=O)OCC(COC(C)=O)OC(C)=O | -7.3% (inactive)
13 | O=c1c(/C=N/O)coc2ccc(Cl)cc12 | 0.9% (inactive)
14 | O=C(NCc1ccncc1)c1ccc(NS(=O)(=O)c2cccc([N+](=O)[O-])c2)cc1 | 8.5% (inactive)
15 | Cc1ccc(-n2ncc3c2CC(C)(C)CC3NC(=O)Cc2c(C)noc2C)cc1 (configuration not stated) | 28.3% (inactive)
16 | Cn1c(SCC(=O)NC2CCCCC2)nnc1-c1ccc(N)cc1 | 3.7% (inactive)
17 | O=C1CCC(C(=O)N2CCN(c3ccccc3Cl)CC2)CN1CC1CCCCC1 (configuration not stated) | 25% (inactive)
18 | CC(C(=O)N1CCOCC1)N1c2cccc3cccc(c23)S1(=O)=O (configuration not stated) | 4.3% (inactive)
19 | ONC(=Nc1ccc(Cl)cc1)c1ccccc1Cl | 9.7% (inactive)

Row | SMILES | inhibition
20 | Cc1cc(OC(=O)c2ccccc2Cl)ccc1N1C(=O)CCC1=O | -7.9% (inactive)
21 | O=C(NC1CCN(C(=S)NCc2ccco2)CC1)c1ccc(F)cc1 | -0.1% (inactive)
22 | CC1CCN(C(=O)c2ccccc2NC(=O)Cc2ccccc2)CC1 | 16.1% (inactive)
23 | NC(=O)c1sc2nc3c(c(-c4ccccc4)c2c1N)CCC3 | 78.3% (active)
24 | C/C(=N\NS(=O)(=O)c1ccc(Cl)cc1)c1ccc(NC(=O)c2ccco2)cc1 | -14% (inactive)
25 | O=C(CNS(=O)(=O)c1cccc(C(F)(F)F)c1)Nc1ccccc1F | -4.7% (inactive)
26 | Cc1ccc(Cc2c(-c3ccco3)nc3ccc(Cl)cn23)cc1 | 66.3% (active)
27 | O=S(=O)(Nc1ccc(OC(F)(F)F)cc1)c1cccc2nonc12 | -3.9% (inactive)
28 | Cc1cc(-c2ccccc2)n2nc(C)c(-c3ccccc3)c2n1 | 5.2% (inactive)
29 | CN(C)C(=O)c1cccc(-c2cnc3sc(NCc4ccc5c(c4)OCO5)nn23)c1 | 82.2% (active)
30 | COc1cc(OC)cc(C(=O)N[C@H](C(=O)NNC(=O)c2ccc(Br)cc2)C(C)C)c1 | -8.2% (inactive)
31 | CC1CCCCC1NC(=O)Cn1cnc2c1c(=O)n(C)c(=O)n2C (configuration not stated) | 3.3% (inactive)
32 | CC(C)c1nc(SCC(=O)NC(=O)NC(C)(C)C)n[nH]1 | -0.6% (inactive)
33 | COc1ccccc1/C=C/C=N/n1c(-c2ccc(Cl)cc2Cl)n[nH]c1=S | 1.4% (inactive)
34 | Cc1cc2nc(-c3ccc(Cl)cc3)c(Cc3cccc(F)c3)n2c(C)c1Br | 17.5% (inactive)
35 | S=C(Nc1cccnc1)Nc1ccccn1 | -6.9% (inactive)
36 | COc1cc(OC)cc(C(=O)N[C@H](C(=O)Nc2nc3ccccc3[nH]2)C(C)C)c1 | 64.3% (active)
37 | CC[C@]1(O)C[C@@H]2CN(CCc3c([nH]c4ccccc34)[C@@](C(=O)OC)(c3cc4c(cc3OC)N(C)[C@H]3[C@@](O)(C(=O)OC)[C@H](OC(C)=O)[C@]5(CC)C=CCN6CC[C@]43[C@@H]65)C2)C1 | 57.6% (active)
38 | COc1ccc(C(=NN)c2ccc(OC)cc2)cc1 | -2.7% (inactive)

Row | SMILES | inhibition
39 | O=C(CCc1ccccc1Cl)Nc1ccc(S(=O)(=O)Nc2nccs2)cc1 | 8.7% (inactive)
40 | Cc1ccc(S(=O)(=O)N2CCCC2CO)cc1 (configuration not stated) | -11% (inactive)
41 | Cc1ccc(NC(=O)c2ccc(CSc3ncnc4nc[nH]c34)cc2)c(C)c1 | -2.8% (inactive)
42 | Cc1cc(OC(=O)c2ccccc2)c([N+](=O)[O-])c(=O)[nH]1 | 4.2% (inactive)
43 | Cc1ccc(/C=N/NC(=O)COc2ccccc2-c2ccccc2)cc1 | 51.1% (active)
44 | CSc1nnc(NC(=O)c2nc(S(=O)(=O)Cc3ccc(C)cc3)ncc2Cl)s1 | 104% (active)
45 | CN(CC(=O)NCC(c1ccccc1)N1CCCC1)S(=O)(=O)c1ccc(Cl)cc1 (configuration not stated) | -5.7% (inactive)
46 | CC(C)c1ccc(CC(=O)N2CCC2(C)C(=O)NS(=O)(=O)c2ccc(C(C)(C)C)cc2)cc1 (configuration not stated) | 3.4% (inactive)
47 | Cc1cccc(-n2nc3c(c2NC(=O)c2cc4ccccc4o2)CS(=O)(=O)C3)c1 | 4.3% (inactive)
48 | O=C(O)CCc1nc2cc(Cl)ccc2n(Cc2ccccc2)c1=O | 2.1% (inactive)
49 | O=C(CNC(=O)OCc1ccccc1)Oc1cc2oc(=O)cc(-c3ccccc3)c2cc1Cl | 72.8% (active)
50 | COC(=O)c1ccc(C(=O)OC)c(NC(=S)N2CCN(c3cc(Cl)ccc3C)CC2)c1 | 0.4% (inactive)
51 | CN1OC[C@@H]2CN(C(=O)c3ccc(-c4ccccc4)cc3)[C@H](c3ccc(-c4cccc(F)c4)cc3)C[C@@H]21 | -13% (inactive)
52 | O=C(Nc1ccccc1Cl)/C(Cl)=C(\Cl)S(=O)c1ccccc1 (configuration not stated) | 82.8% (active)
53 | CN=C(NC#N)NCCSCc1nc[nH]c1C | -4.5% (inactive)
54 | O=C(Nc1nnc(-c2ccc(F)cc2)s1)c1c(F)cccc1Cl | 11% (inactive)
55 | O=c1[nH]c(CCl)nc2cc(-c3ccc(Cl)cc3)sc12 | 7.1% (inactive)
56 | Cc1oc2c(c1C(=O)N1CCOCC1)C(=O)c1ccccc1C2=O | 72.2% (active)
57 | Cc1ccc(Cc2c(-c3ccccc3)nc3ccc(Cl)cn23)cc1 | 20.8% (inactive)
